# Like-named read-outs stand apart in the source and are kept apart here.
# How the values were obtained:
# Settings in all cases: n = 1
# [1] = test system: SIK2
# [2] = test system: SIK
# [3] = test system: SLK
# [4] = test system: T1, SNARK
# T1 construct: gene NUAK2
# [5] = test system: SNRK
# [6] = test system: SRC
# [7] = test system: SRMS
# [8] = test system: SRPK1
# [9] = test system: SRPK2
# [10] = test system: SRPK3
# [11] = test system: STK16
# [12] = test system: STK33
# [13] = test system: STK35
# [14] = test system: STK36
# [15] = test system: STK39
# [16] = test system: SYK
# [17] = test system: SgK110
# [18] = test system: T2, TAK1
# T2 construct: gene MAP3K7
# [19] = test system: TAOK1
# [20] = test system: TAOK2
# [21] = concentration: 1 μM, replicates: in singlicate
# 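Also: KINOMEscan kinase panel screen.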
compound,measurement,setting,value
CC1=C(C(=O)Nc2cc3cn[nH]c3cc2F)C(c2ccc(C(F)(F)F)cc2)CC(=O)N1 (stereo not shown) [GSK429286],%Inh,[1]; [21],0%
same,%Inh,[2]; [21],0%
same,%Inh,[3]; [21],1%
same,%Inh,[4]; [21],80%
same,%Inh,[5]; [21],0%
same,%Inh,[6]; [21],0%
same,%Inh,[7]; [21],0%
same,%Inh,[8]; [21],0%
same,%Inh,[9]; [21],0%
same,%Inh,[10]; [21],0%
same,%Inh,[11]; [21],14%
same,%Inh,[12]; [21],0%
same,%Inh,[13]; [21],0%
same,%Inh,[14]; [21],0%
same,%Inh,[15]; [21],20%
same,%Inh,[16]; [21],4%
same,%Inh,[17]; [21],0%
same,%Inh,[18]; [21],0%
same,%Inh,[19]; [21],0%
same,%Inh,[20]; [21],0%
Cc1nnc(-c2ccc3occ(-c4ccc(S(C)=O)cc4)c3c2)[nH]1 (stereo not shown),%Inh,[1]; [21],19%
same,%Inh,[2]; [21],7%
same,%Inh,[3]; [21],50%
same,%Inh,[4]; [21],11%
same,%Inh,[5]; [21],0%
same,%Inh,[6]; [21],9%
same,%Inh,[7]; [21],0%
same,%Inh,[8]; [21],27%
same,%Inh,[9]; [21],0%
same,%Inh,[10]; [21],0%
same,%Inh,[11]; [21],11%
same,%Inh,[12]; [21],0%
same,%Inh,[13]; [21],22%
same,%Inh,[14]; [21],3%
same,%Inh,[15]; [21],0%
same,%Inh,[16]; [21],0%
same,%Inh,[17]; [21],0%
same,%Inh,[18]; [21],7%
same,%Inh,[19]; [21],0%
same,%Inh,[20]; [21],0%
COC(=O)c1c(-c2ccccc2)c2cc(C(=O)O)ccc2c(=O)n1Cc1ccccc1,%Inh,[1]; [21],0%
same,%Inh,[2]; [21],0%
same,%Inh,[3]; [21],16%
same,%Inh,[4]; [21],5%
same,%Inh,[5]; [21],0%
same,%Inh,[6]; [21],0%
same,%Inh,[7]; [21],0%
same,%Inh,[8]; [21],0%
same,%Inh,[9]; [21],0%
same,%Inh,[10]; [21],0%
same,%Inh,[11]; [21],22%
same,%Inh,[12]; [21],0%
same,%Inh,[13]; [21],0%
same,%Inh,[14]; [21],5%
same,%Inh,[15]; [21],0%
same,%Inh,[16]; [21],0%
same,%Inh,[17]; [21],14%
same,%Inh,[18]; [21],0%
same,%Inh,[19]; [21],14%
same,%Inh,[20]; [21],20%
Cc1ccc(NC(=O)Nc2cccc(C(F)(F)F)c2)cc1 [GSK955403],%Inh,[1]; 1 µM,0%
same,%Inh,[2]; 1 µM,0%
same,%Inh,[3]; 1 µM,5%
same,%Inh,[4]; 1 µM,0%
same,%Inh,[5]; 1 µM,0%
same,%Inh,[6]; 1 µM,15%
same,%Inh,[7]; 1 µM,0%
same,%Inh,[8]; 1 µM,17%
same,%Inh,[9]; 1 µM,5%
same,%Inh,[10]; 1 µM,0%
same,%Inh,[11]; 1 µM,30%
same,%Inh,[12]; 1 µM,0%
same,%Inh,[13]; 1 µM,0%
same,%Inh,[14]; 1 µM,10%
same,%Inh,[15]; 1 µM,3%
same,%Inh,[16]; 1 µM,19%
same,%Inh,[17]; 1 µM,0%
same,%Inh,[18]; 1 µM,13%
same,%Inh,[19]; 1 µM,0%
same,%Inh,[20]; 1 µM,0%
COc1cccc(NC(=O)NC2CCN(c3ccnc(Nc4ccc(F)cc4)n3)C2)c1 (stereo not shown) [GSK1379721],%Inh,[1]; [21],0%
same,%Inh,[2]; [21],0%
same,%Inh,[3]; [21],0%
same,%Inh,[4]; [21],0%
same,%Inh,[5]; [21],0%
same,%Inh,[6]; [21],0%
same,%Inh,[7]; [21],0%
same,%Inh,[8]; [21],0%
same,%Inh,[9]; [21],5%
same,%Inh,[10]; [21],0%
same,%Inh,[11]; [21],16%
same,%Inh,[12]; [21],0%
same,%Inh,[13]; [21],0%
same,%Inh,[14]; [21],0%
same,%Inh,[15]; [21],9%
same,%Inh,[16]; [21],0%
same,%Inh,[17]; [21],0%
same,%Inh,[18]; [21],0%
same,%Inh,[19]; [21],0%
same,%Inh,[20]; [21],0%
Nc1nc(-c2nccs2)c(-c2ccnc3ccccc23)s1 [GW693542],%Inh,[1]; [21],0%
same,%Inh,[2]; [21],0%
same,%Inh,[3]; [21],9%
same,%Inh,[4]; [21],8%
same,%Inh,[5]; [21],0%
same,%Inh,[6]; [21],0%
same,%Inh,[7]; [21],0%
same,%Inh,[8]; [21],20%
same,%Inh,[9]; [21],0%
same,%Inh,[10]; [21],31%
same,%Inh,[11]; [21],32%
same,%Inh,[12]; [21],0%
same,%Inh,[13]; [21],0%
same,%Inh,[14]; [21],0%
same,%Inh,[15]; [21],10%
same,%Inh,[16]; [21],24%
same,%Inh,[17]; [21],13%
same,%Inh,[18]; [21],0%
same,%Inh,[19]; [21],0%
same,%Inh,[20]; [21],0%
Cn1ccc2ncnc(Oc3ccc(Nc4nc5ccccc5[nH]4)cc3)c21,%Inh,[1]; [21],10%
same,%Inh,[2]; [21],0%
same,%Inh,[3]; [21],14%
same,%Inh,[4]; [21],0%
same,%Inh,[5]; [21],0%
same,%Inh,[6]; [21],3%
same,%Inh,[7]; [21],0%
same,%Inh,[8]; [21],0%
same,%Inh,[9]; [21],7%
same,%Inh,[10]; [21],0%
same,%Inh,[11]; [21],15%
same,%Inh,[12]; [21],0%
same,%Inh,[13]; [21],19%
same,%Inh,[14]; [21],0%
same,%Inh,[15]; [21],0%
same,%Inh,[16]; [21],0%
same,%Inh,[17]; [21],0%
same,%Inh,[18]; [21],0%
same,%Inh,[19]; [21],0%
same,%Inh,[20]; [21],0%
Cc1ccccc1-n1cnc2c(N)ncnc21 [SKF-97510],%Inh,[1]; [21],0%
same,%Inh,[2]; [21],0%
same,%Inh,[3]; [21],100%
same,%Inh,[4]; [21],0%
same,%Inh,[5]; [21],0%
same,%Inh,[6]; [21],13%
same,%Inh,[7]; [21],0%
same,%Inh,[8]; [21],0%
same,%Inh,[9]; [21],0%
same,%Inh,[10]; [21],0%
same,%Inh,[11]; [21],21%
same,%Inh,[12]; [21],0%
same,%Inh,[13]; [21],0%
same,%Inh,[14]; [21],27%
same,%Inh,[15]; [21],0%
same,%Inh,[16]; [21],100%
same,%Inh,[17]; [21],0%
same,%Inh,[18]; [21],0%
same,%Inh,[19]; [21],0%
same,%Inh,[20]; [21],0%

# Reference: paper PMC5540273 (PLoS ONE, 2017)
